The source made the active and inactive calls.

For 14 compounds, composite z-score and z-score results are on record in PubChem BioAssay.

The nature of test [1]: binders of probe aFSTL3 on microarray, primary screen, stem cell growth factor project, biochemical, small-molecule microarray, fluorescence 635/667 (AID 1064).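 Also: measures binding of the biotinylated anti-FSTL3 antibody to printed compounds.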 To be noted: higher = more signal.
Test [2] can be described thus: binders from COS7 lysate, DM2A8 probe, primary screen, torsin A project, cell lysate, small-molecule microarray, fluorescence 635/667 (AID 1065). To be noted: higher = more signal, COS7 lysate expressing mutant human TOR1A.
A short description of test [3]: binders of probe aFGF2 on microarray, primary screen, stem cell growth factor project, biochemical, small-molecule microarray, fluorescence 635/667 (AID 1067).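 Also: measures binding of biotinylated aFGF2 protein to printed compounds on slides; z-score merges feature fluorescence and signal-to-noise across triplicate slides.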 To be noted: higher = more signal.
Test [4] in a line: binders of probe aFGF10 on microarray, primary screen, stem cell growth factor project, biochemical, small-molecule microarray, fluorescence 635/667 (AID 1071).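 Also: score merges 667 nm spot intensity and signal to noise from triplicate slides.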 To be noted: higher = more signal.
Test [5] concerns the target Neurogenic locus notch homolog protein 2 (Homo sapiens) (UniProt Q04721). Kind of test: Notch2 binders on small-molecule microarrays, primary screen, biochemical, small-molecule microarray, 635 nm fluorescence, stem cell growth factors (AID 1073). To be noted: Notch2 binding, higher = more signal.
The target of test [6] is Pro-neuregulin-1, membrane-bound isoform (Homo sapiens) (UniProt Q02297). As to the kind of experiment: NRG1 binders on small-molecule microarrays, primary screen, psychiatric disease protein project, biochemical, small-molecule microarray, fluorescence 635/667 (AID 1075).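 Also: score combines 667 nm spot fluorescence with signal to noise.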 To be noted: NRG1 binding, 635 nm fluorescence, higher = more signal.
Sequence of Pro-neuregulin-1, membrane-bound isoform (Homo sapiens) (Q02297 whole entry, looked up, the tested form may be a part, canonical isoform): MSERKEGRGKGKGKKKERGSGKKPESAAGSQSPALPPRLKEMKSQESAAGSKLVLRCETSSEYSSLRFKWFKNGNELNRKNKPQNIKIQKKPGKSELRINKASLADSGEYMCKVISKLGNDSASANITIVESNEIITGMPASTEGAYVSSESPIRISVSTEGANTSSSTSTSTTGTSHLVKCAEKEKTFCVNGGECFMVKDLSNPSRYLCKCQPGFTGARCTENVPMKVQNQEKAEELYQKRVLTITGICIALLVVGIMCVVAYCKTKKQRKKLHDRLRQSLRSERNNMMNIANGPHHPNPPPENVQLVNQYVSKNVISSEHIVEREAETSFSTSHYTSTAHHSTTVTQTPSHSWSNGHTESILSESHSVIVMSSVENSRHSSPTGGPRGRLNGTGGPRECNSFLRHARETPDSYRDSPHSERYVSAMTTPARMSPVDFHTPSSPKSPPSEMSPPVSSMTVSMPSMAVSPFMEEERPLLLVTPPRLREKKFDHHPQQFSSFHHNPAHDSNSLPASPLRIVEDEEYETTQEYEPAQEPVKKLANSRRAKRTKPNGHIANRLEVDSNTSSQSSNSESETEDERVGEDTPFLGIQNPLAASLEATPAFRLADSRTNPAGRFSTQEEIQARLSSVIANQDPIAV
For test [7], the system named is Neuregulin-1 EGF-like domain. Kind of test: binders of neuregulin-1 EGF-like domain, primary screen, biochemical, small-molecule microarray, 635 nm fluorescence (AID 1081).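 Also: binding of the protein to compounds printed on small-molecule microarray slides.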 To be noted: small-molecule microarray binding, higher = more signal.
The nature of test [8]: FRG1 promoter luciferase signal modulators, primary screen, FRG1 inhibition for FSHD, cell-based, C2C12 myotubes, firefly/Renilla luciferase, luminescence (AID 1084). To be noted: higher = more signal, called active from +8 up or from −8 down.
Test [9] can be described thus: binders of probe aFST on microarray, primary screen, stem cell growth factor project, biochemical, small-molecule microarray, fluorescence 635/667 (AID 1086).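 Also: score merges 667 nm fluorescence with signal-to-noise of each printed compound spot.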 To be noted: higher = more signal.
A short description of test [10]: binders of probe aHhip on microarray, primary screen, stem cell growth factor project, biochemical, small-molecule microarray, fluorescence 635/667 (AID 1087).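 Also: score merges spot fluorescence at 667nm with spot signal to noise ratio.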 To be noted: higher = more signal.

Sequence of Neurogenic locus notch homolog protein 2 (Homo sapiens) (Q04721 whole entry, looked up, canonical isoform): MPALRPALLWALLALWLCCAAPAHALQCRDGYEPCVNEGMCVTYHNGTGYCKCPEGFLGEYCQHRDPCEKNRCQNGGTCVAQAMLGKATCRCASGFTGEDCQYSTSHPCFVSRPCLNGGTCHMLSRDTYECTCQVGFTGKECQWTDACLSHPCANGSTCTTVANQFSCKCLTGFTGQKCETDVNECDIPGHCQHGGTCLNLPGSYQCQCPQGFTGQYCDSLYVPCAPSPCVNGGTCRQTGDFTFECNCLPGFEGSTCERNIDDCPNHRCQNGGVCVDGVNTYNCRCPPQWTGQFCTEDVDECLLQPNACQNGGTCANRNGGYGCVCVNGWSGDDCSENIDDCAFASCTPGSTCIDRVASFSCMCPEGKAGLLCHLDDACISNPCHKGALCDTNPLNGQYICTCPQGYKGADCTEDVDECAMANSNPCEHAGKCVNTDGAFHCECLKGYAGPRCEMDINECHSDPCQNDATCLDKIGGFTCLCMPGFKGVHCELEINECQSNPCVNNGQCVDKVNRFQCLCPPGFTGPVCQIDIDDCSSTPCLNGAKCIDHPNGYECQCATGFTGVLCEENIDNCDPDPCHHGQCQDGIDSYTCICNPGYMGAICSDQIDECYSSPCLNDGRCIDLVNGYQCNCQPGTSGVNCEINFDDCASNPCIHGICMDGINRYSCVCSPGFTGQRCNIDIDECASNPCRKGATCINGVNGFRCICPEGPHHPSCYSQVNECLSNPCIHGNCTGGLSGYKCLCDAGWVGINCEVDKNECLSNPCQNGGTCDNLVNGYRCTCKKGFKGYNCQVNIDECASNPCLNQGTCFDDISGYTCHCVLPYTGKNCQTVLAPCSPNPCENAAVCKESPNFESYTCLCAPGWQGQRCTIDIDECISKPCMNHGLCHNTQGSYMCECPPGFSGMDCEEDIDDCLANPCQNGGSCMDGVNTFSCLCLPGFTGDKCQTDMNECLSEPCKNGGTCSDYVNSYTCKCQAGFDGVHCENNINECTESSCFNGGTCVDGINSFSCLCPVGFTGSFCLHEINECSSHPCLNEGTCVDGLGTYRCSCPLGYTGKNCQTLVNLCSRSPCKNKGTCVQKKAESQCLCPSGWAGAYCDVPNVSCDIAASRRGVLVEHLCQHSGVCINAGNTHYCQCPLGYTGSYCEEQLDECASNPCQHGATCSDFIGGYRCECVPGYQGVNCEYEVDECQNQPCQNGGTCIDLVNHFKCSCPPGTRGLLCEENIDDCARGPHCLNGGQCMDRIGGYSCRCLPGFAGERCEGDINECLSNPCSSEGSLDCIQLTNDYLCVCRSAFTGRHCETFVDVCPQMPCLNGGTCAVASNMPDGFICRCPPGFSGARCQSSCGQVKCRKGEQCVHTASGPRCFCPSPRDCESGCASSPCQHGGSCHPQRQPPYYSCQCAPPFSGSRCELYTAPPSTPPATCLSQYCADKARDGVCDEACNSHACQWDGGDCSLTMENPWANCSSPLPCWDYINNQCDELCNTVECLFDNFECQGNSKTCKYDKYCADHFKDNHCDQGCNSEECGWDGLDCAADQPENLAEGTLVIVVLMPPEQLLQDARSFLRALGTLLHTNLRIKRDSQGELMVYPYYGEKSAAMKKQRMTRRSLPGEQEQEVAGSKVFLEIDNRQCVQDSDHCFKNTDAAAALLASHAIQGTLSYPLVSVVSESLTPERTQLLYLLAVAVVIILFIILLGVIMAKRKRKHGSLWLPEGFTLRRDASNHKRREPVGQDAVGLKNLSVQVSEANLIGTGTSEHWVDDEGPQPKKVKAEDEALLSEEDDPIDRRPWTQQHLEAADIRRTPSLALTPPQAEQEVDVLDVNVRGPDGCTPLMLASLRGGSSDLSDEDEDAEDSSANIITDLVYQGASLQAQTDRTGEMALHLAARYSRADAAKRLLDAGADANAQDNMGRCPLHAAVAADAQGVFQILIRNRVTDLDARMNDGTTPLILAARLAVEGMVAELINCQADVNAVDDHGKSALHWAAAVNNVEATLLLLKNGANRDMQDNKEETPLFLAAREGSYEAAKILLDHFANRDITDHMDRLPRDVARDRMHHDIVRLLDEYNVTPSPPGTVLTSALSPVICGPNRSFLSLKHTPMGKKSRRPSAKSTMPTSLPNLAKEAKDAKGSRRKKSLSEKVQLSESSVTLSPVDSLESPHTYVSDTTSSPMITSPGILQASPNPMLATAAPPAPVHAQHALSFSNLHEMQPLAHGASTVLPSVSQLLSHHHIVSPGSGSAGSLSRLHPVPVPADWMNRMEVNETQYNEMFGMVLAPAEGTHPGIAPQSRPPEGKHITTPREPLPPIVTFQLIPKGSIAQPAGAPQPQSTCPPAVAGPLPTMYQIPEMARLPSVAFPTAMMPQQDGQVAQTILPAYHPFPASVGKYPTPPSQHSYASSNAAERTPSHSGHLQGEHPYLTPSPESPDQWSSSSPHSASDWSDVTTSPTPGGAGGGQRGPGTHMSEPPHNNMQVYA

For `CCCCN1CC=CC23O[C@@H]4C=CCOC(=O)[C@@H]4[C@H]2C(=O)N(CCCO)[C@@H]3C1=O` (stereo not given in full), the composite z-score in test [1] was 0.594; in [2] it was -0.0489; in test [3], -0.137; in test [4], -0.423; in test [5], -1.51; in test [6] it was 1.03. The composite z-score in test [7] was 1.54; in test [9], -0.488; in test [10], -0.134. Further, the z-score in test [8] was 0.0518 (inactive).

Turning to `C=CCN1C(=O)[C@@]2(O[C@@H](CCO)[C@H]([Si](C)(C)c3ccc(OC)cc3)[C@H]2C)c2cc(N3C(=O)c4ccccc4Oc4ccccc43)ccc21`, the composite z-score was -0.033 in [1]; 0.0892 in [2]; -0.0491 in test [3]; 0.907 in test [4]; 0.166 in test [5]; 0.402 in test [6]. Also, the results for the composite z-score in [7], in test [9] and in test [10] were 0.882, -0.204 and -0.261, respectively. The z-score in test [8] was -1.94 (inactive).

For `CN(C)C(=O)[C@@]1(Cc2ccccc2N=[N+]=[N-])COC(c2ccc(OCCCO)cc2)=N1`, the composite z-score in test [1] was determined as 0.541; in test [2], 0.33; in test [3], 0.0493; in test [4], 1.02; in test [5], 0.687; in [6], 1.05. Further, the composite z-score in test [7] is 1.33; in test [9] it was 0.495; in test [10], 0.0349. Moreover, in [8], the z-score is -0.927 (inactive).

Regarding `C=C[C@@H](C)[C@H](OC(=O)Nc1ccc(SC)cc1)c1ccc(OCCO)cc1`, the composite z-score in [1] is 0.342; in test [2], -0.272; in test [3], -0.215; in test [4], -0.542; in test [5], -0.713; in test [6], 1.8. Besides, the results for the composite z-score in test [7], in [9] and in test [10] were 1.22, -0.375 and -0.0538, respectively. For the same compound, the z-score in test [8] was 6.28 (inactive).

As to `C=CCC(OC(C)=O)[C@@H]1[C@@H](N(Cc2ccc(-c3ccccc3)cc2)C(=O)c2cccc3ccccc23)c2cc(OCCCO)ccc2N1C(=O)Cc1ccc2ccccc2c1` (stereo not given in full), the composite z-score in test [1] is -0.144; in test [2], 0.407; in test [3], -0.0445; in [4], 0.237; in test [5], -0.101; in test [6] it was -0.278. In addition, the composite z-score in [7] was -0.621; in test [9] it was -0.0377; in [10], 0.154. In [8], the z-score is -0.873 (inactive).

Take `O=C1O[C@@H](c2ccccc2)[C@@H](c2ccccc2)N2[C@@H](c3ccc(O)cc3)[C@]3(C(=O)Nc4ccc(C#CCCO)cc43)[C@@H](C(=O)NC[C@H](O)c3ccccc3)[C@H]12`: the composite z-score in test [1] was 0.239; in test [2], 0.762; in test [3], -0.206; in test [4], -0.812; in test [5] it was -0.724; in test [6], 0.381. Moreover, the composite z-score was 1 in test [7], -0.0873 in test [9] and -0.134 in [10]. Further, in [8], the z-score is -0.233 (inactive).

For the compound `COCCOC(=O)N1C(=O)[C@@]2(c3cc(C#CCC(C(=O)OC)C(=O)OC)ccc31)[C@H](c1ccc(OCCO)cc1)N1[C@H](c3ccccc3)[C@H](c3ccccc3)OC(=O)[C@H]1[C@@H]2C(=O)N1CCN(c2ncccn2)CC1`, the composite z-score in test [1] is -0.372; in test [2], 1.32; in test [3], -0.0431; in test [4], 0.905; in [5], 1.25; in test [6] it was 1.64. In addition, the composite z-score in test [7] came out at 1.14; in [9] it was 0.789; in test [10], 0.142. Further, in [8], the z-score is 0.977 (inactive).

In the case of `COc1cc(CO)cc(I)c1O[C@H]1C=C(C(=O)NCCO)C[C@@H](N(CC2CCCCC2)C(=O)c2ccc(C(F)(F)F)cc2)[C@@H]1O`, the composite z-score is -0.356 in [1]; 0.0668 in test [2]; -0.101 in test [3]; 0.268 in [4]; 0.546 in test [5]; 0.115 in test [6]. Further, the values for the composite z-score in test [7], in test [9] and in test [10] were 1.02, 0.0701 and 0.12, respectively. In addition, the z-score in [8] was -1.85 (inactive).

Take `Cc1ccc(F)cc1S(=O)(=O)N[C@@H]1CCN(Cc2ccc(OC(C)C)cc2)C1`: the composite z-score in test [1] was -0.0929; in [2] it was 0.571; in [3] it was -0.115; in test [4], -0.209; in test [5], -0.863; in test [6], -0.136. The composite z-score is 0.288 in test [7], -0.192 in test [9] and -0.257 in test [10]. In addition, the z-score in test [8] is -1.22 (inactive).

`C=CCN1C(=O)[C@]2(CC=C)N=C(c3ccc(OCCCO)cc3)O[C@@H]2c2ccccc21`: the composite z-score in test [1] was determined as 0.967; in test [2] it was 0.194; in test [3], 0.123; in [4], 0.0547; in test [5], 1.05; in [6] it was 1.03. Further, the values for the composite z-score in test [7], in test [9] and in [10] were 1.26, 0.61 and 0.0327, respectively. Further, the z-score in test [8] is -1.86 (inactive).

`CC(C)(C)OC(=O)CC[C@@]1(C(=O)O)N=C(c2ccc(OCCCO)cc2)O[C@@H]1c1ccccc1`: the composite z-score in test [1] was 0.308; in test [2] it was -0.648; in test [3] it was -0.0459; in test [4] it was 0.13; in [5], 0.347; in [6] it was 1.96. Also, the composite z-score in test [7] worked out at 1.53; in [9] it was 0.398; in test [10] it was 0.24. Moreover, in [8], the z-score was 0.853 (inactive).

As for `CCOC(=O)C1=CC[C@@H](c2ccccc2C(F)(F)F)N(S(=O)(=O)c2ccc(C)cc2)C1`, the composite z-score amounted to 0.811 in [1]; 1.54 in [2]; 0.313 in test [3]; 1.1 in test [4]; 1.67 in test [5]; 1.79 in test [6]. Further, the composite z-score was 1.28 in test [7], 0.997 in test [9] and -0.0439 in test [10]. Further, in test [8], the z-score is -3.59 (inactive).

On to `C=CCN1C(=O)[C@@]2(CCC(=O)OC(C)(C)C)N=C(c3ccc(OCCCO)cc3)O[C@H]2c2ccccc21`, for which the composite z-score in test [1] worked out at 0.324; in test [2], 0.198; in test [3], 0.0698; in test [4], 0.0883; in [5], 0.724; in [6] it was 0.82. Besides, the composite z-score is 1.21 in test [7], 0.278 in test [9] and -0.195 in test [10]. In test [8], the z-score was -2.47 (inactive).

On to `CC(C)(C)OC(=O)CC[C@]1(C(=O)NCCN2CCOCC2)N=C(c2ccc(OCCCO)cc2)O[C@H]1c1ccccc1N=[N+]=[N-]`, for which the composite z-score in test [1] was 0.85; in test [2] it was 1.55; in test [3], 0.105; in test [4], 0.606; in test [5], 0.1; in test [6] it was 1.72. For the same compound, the composite z-score in [7] was determined as 1.39; in test [9], 0.778; in test [10] it was 0.913. Also, the z-score in test [8] is 4.57 (inactive).
